An excerpt weighted towards active compounds, which were near 1.2% of everything screened.
Avidin fluor – compound fluoresces at 488/530 nm on avidin beads; compound fluorescence 488/530 nm, flow cytometry; stronger effect = higher value; fluorescence (KMESF) at 10 µM; actives 0.38% (n = 220,000); in the data active means fluorescence above about 47
RGS4-Gao reg – modulates binding of RGS4 to human Galphao; P09471; Multiplexed bead flow cytometry; actives lie on both sides; binding response (% of control), % at 10 µM; actives 0.33% (n = 220,000); AID 1415; in the data active means binding response below about 49% or above about 150%; inactive means in between;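 further: fluorescent Galphao activated with aluminum fluoride binding bead-coupled RGS4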
RGS16-Gao – RGS16-Galphao interaction regulator (human); O15492+P09471; bead-based flow cytometry RGS16-Galphao binding, fluorescence; actives lie on both sides; binding response (% of control), % at 10 µM; actives 0.38% (n = 220,000); call rule not given here;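 further: Galphao activated by GDP with aluminum fluoride before binding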
Target sequence (O15492 whole entry, looked up): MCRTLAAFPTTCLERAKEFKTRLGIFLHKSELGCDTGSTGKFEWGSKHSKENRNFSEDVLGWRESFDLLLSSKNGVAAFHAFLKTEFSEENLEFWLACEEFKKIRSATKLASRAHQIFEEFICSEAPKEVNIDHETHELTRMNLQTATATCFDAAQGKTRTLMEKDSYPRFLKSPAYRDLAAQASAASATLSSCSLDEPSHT
Target sequence (P09471 whole entry, looked up): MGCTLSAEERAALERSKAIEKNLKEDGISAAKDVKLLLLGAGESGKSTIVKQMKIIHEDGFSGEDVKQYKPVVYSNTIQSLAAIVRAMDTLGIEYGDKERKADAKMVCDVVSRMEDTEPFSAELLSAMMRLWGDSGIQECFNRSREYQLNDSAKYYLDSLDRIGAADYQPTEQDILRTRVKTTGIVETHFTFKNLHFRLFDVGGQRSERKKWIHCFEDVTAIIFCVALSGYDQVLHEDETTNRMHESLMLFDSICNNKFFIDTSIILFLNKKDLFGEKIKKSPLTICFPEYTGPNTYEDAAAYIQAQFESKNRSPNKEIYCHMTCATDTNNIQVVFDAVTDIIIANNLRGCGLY
RGS7-Gao reg – human RGS7-Galphao interaction regulation; actives 0.35% (n = 220,000); AID 1439; P09471; binding response (% of control), % at 10 µM; Multiplexed bead flow cytometry, RGS7-Galphao binding; actives lie on both sides; in the data active means binding response below about 49% or above about 150%; inconclusive means no clear call, values can overlap the other calls; inactive means in between;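 further: fluorescent Galphao held in activated GDP-AlF4 state binding bead-coupled RGS7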
RGS8-Gao reg – regulators of human RGS8-Galphao interaction; P09471; multiplexed bead flow cytometry, RGS8-Galphao binding; actives lie on both sides; response (percent of control binding), % at 10 µM; actives 0.34% (n = 220,000); in the data active means response below about 60% or above about 140%; inactive means in between;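 further: Galphao activated as the GDP aluminium fluoride complex binding bead-coupled RGS8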
GSH bead fluor – compound fluoresces at 488/530 nm on GSH beads; GSH beads flow cytometry, compound fluorescence 488/530 nm; stronger effect = higher value; fluorescence (KMESF) at 10 µM; actives 0.25% (n = 190,000); AID 1776; in the data active means fluorescence above about 89;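 further: glutathione beads carrying GST-tagged Bcl family fusion proteins plus one bare bead set; values are compound well signal with DMSO vehicle wells as background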
* hit, by the source's call; ? = inconclusive; . = not tested or not shown; ! = a repeat was not active.

SMILES	Avidin fluor	RGS4-Gao reg	RGS16-Gao	RGS7-Gao reg	RGS8-Gao reg	GSH bead fluor
COc1ccc(Nc2nc(N)c([N+](=O)[O-])c(NCc3ccccc3)n2)cc1	56*	128	120	?	101	.
O=C(Nc1ccccc1)Nc1ccccn1	68*!	103	104	?	97	32
Cc1ccc(Nc2nc(N)c([N+](=O)[O-])c(NCc3ccccc3)n2)cc1	8	105	104	?	103	.
COc1ccccc1-c1cc(C(=O)NCc2ccc(F)cc2)no1	23	100	99	96	100	23
CCCNC(=O)Nc1nccs1	57*	101	99	105	101	24
COc1ccc(NC(=O)CSc2ccccn2)cc1OC	15	100	102	99	101	29
COc1cc(C(=O)N2CCC(NC(=O)C(Cc3ccccc3C)NC(C)=O)CC2)cc(OC)c1OC (stereo not given)	15	109	106	108	104	7
COc1ccc(Cn2nnnc2C(c2cc3cc(C)ccc3[nH]c2=O)N2CCOCC2)cc1 (stereo not given)	15	98	99	98	99	23
CCOC(=O)CSc1nc2ccccc2c(=O)n1C1CCCC1	91*	111	107	132	103	34
Cc1onc(-c2ccccc2)c1C(=O)Nc1ccncc1	50*	100	104	109	101	12
CNS(=O)(=O)c1ccc(C)cc1	12	105	97	102	104	24
Cc1cccc(OCc2nnc(SCC(=O)c3ccccc3)o2)c1	64*	105	104	130	98	14
CCOc1ccc(CC(=O)NNC(=S)NC2CCCCC2)cc1OCC	4	98	106	100	99	128*
CC(=O)c1ccc(OCC(O)CN2C(C)CCCC2C)cc1 (stereo not given)	4	104	87	100	97	23
COc1ccc2cc(S(=O)(=O)N3CCOCC3)ccc2c1	37	103	101	101	98	16
CCNC(=O)CSc1nnc(CN2CCCCCC2=O)n1-c1ccccn1	26	103	109	103	103	15
O=C(Cn1c2[n+](c3ccc(C(F)(F)F)cc31)CCCCC2)Nc1ccccc1	9	105	106	104	101	9
Oc1c(/C=N/c2ccccn2)sc2ccccc12	7	95	91	?	91	.
C/C(O)=c1/ccc2cccc3nc(C)nc1c23	48*	99	99	104	96	17
CC(C)C12CN3CC(C(C)C)(CN(C1)C3c1ccccc1)C2O (stereo not given)	4	109	110	111	101	253*
O=C(CSc1nnc(-c2ccc(F)cc2)o1)Nc1ccc(S(=O)(=O)N2CCCC2)cc1	6	103	108	101	102	5
COc1ccc(C(O)c2coc3ccc(O)c(CN(C)C)c23)cc1 (stereo not given)	83*	103	92	115	99	16
COc1ccc2ccccc2c1CN1CCN(Cc2ccccc2)CC1	8	102	100	100	101	11
CC1=C/C(=N\NC(=S)NCCc2ccccc2)CC(C)(C)C1	10	103	103	100	103	13
Cc1oc(C)c2c(=O)ccc3c(c12)OC(N)=C(C#N)C3c1ccccc1Cl (stereo not given)	23	102	101	97	102	138*
SMILES	Avidin fluor	RGS4-Gao reg	RGS16-Gao	RGS7-Gao reg	RGS8-Gao reg	GSH bead fluor
CCN(C(=O)CSc1nnnn1-c1cc(C)ccc1OC)C1CCS(=O)(=O)C1 (stereo not given)	8	100	104	101	98	267*
O=c1oc2cc(O)ccc2cc1-c1nc2c(s1)CCc1ccccc1-2	5	99	105	97	98	159*
CCSc1cc(Cl)nc(N)n1	11	100	97	?	100	.
Oc1ccc(C=Nc2ccc3ncccc3c2)c(O)c1	69*	106	105	117	100	17
CC(=O)Cc1nsc(NC(=O)c2ccc(-c3cccc(C(F)(F)F)c3)o2)n1	53*	110	130	115	108	38
COc1cccc(CNC(=O)CCC2CCCN(C(=O)CCc3c(C)noc3C)C2)c1 (stereo not given)	3	103	107	101	100	12
Cc1csc(C(C)N(C)C(=O)CCc2nnc(CCc3ccccc3)o2)n1 (stereo not given)	10	98	100	98	100	11
O=C1/C(=C/C=C/c2ccccc2)Oc2c1ccc(O)c2CN1CCN(CCO)CC1	7	85	85	?	97	.
O=C(O)Cc1csc(NC(=O)c2ccco2)n1	7	101	96	103	98	276*
O=C(Nc1ccc2ccccc2c1)c1onc2c1CCCC2	57*	119	111	126	100	9
O=C(COC(=O)/C=C/c1cccs1)Nc1ccc2ccccc2c1	68*	69	95	133	93	12
Cc1cc(C(=O)OCC(=O)NC2CCCCC2)c(C)o1	26	99	101	100	101	23
Cc1cccc(NC(=O)CCNS(=O)(=O)c2cccc3nsnc23)c1	6	100	101	102	105	42
COc1cc(-c2nnc(Sc3ccc(C(F)(F)F)cc3[N+](=O)[O-])o2)cc(OC)c1OC	72*	106	103	106	103	19
O=C(N/N=C/c1cc([N+](=O)[O-])ccc1Cl)c1cc(-c2ccccc2)nc2ccccc12	7	97	105	?	104	.
COC(=O)Nc1ccc2c(c1)OCO2	4	84	92	87	95	100*
Cn1ncc(Cl)c1C(=O)Nc1sc2c(c1C(N)=O)CCC2	6	90	95	88	103	99*
CC(=O)Nc1ccc(N2CCN(C(=O)c3cccs3)CC2)cc1	99*	104	78	132	95	22
Cc1ccc(-n2c3nc(=O)[nH]c(=O)c-3cc3cc([N+](=O)[O-])ccc32)cc1	55*	104	109	118	102	12
O=S(=O)(Nc1ccccc1)c1ccc2c(c1)CCO2	8	102	100	?	101	.
CCOc1ccc(S(=O)(=O)Nc2ccc(C(=O)N/N=C(\C)c3ccc(-n4ccnc4)cc3)cc2)cc1	50*	145	162	143	112	27
CCOC(=O)c1cnn(-c2ccc(C)cc2)c1N	8	104	103	95	104	255*
NS(=O)(=O)c1ccc(NC(=O)c2ccc(-c3ccccc3)cc2)cc1	10	98	101	100	100	57

Assay outcomes: PubChem BioAssay, NMMLSC
